High-throughput results deposited in PubChem BioAssay by several laboratories.
The list is not random: actives were taken first. Their share in the collection is about 22%.
CYP2C9 inhib – inhibitors of human CYP2C9; AID 777; P11712; CYP2C9 Supersomes, luciferin-H conversion, luminescence; hit rate 20% among 96,000; inhibition, % at 5 µM;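 active = blocking of liver enzyme CYP2C9 beyond about 50% at 5 µM, limit read from the data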
Target sequence (P11712 whole entry, looked up): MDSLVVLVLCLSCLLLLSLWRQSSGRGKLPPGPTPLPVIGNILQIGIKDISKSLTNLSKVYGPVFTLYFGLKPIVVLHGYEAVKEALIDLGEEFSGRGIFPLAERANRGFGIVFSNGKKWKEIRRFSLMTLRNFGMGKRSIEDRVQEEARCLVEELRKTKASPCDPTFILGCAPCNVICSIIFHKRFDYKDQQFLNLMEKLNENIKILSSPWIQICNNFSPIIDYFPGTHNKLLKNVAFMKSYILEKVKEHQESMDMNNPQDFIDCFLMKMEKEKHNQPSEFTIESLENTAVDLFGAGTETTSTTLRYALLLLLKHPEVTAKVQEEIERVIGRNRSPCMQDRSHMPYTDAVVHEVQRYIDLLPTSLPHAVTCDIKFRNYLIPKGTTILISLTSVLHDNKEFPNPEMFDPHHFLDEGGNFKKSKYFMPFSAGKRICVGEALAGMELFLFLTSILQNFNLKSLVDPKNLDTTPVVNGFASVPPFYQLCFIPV
CYP2C9 activ – CYP2C9 (human) activation. P11712. recombinant CYP2C9, luciferin-H conversion, luminescence; hits give high values; factor 1 = untreated enzyme, 0 = blocked. activation factor at 5 µM. hit rate 1.4% among 96,000. AID 1024;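 active = activation factor of 2 or more for CYP2C9 at a 5 µM dose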;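 also: 0 = sulfaphenazole-blocked wells and 1 = vehicle-only wells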
CYP2C19 activ – increases human CYP2C19 enzyme activity. recombinant CYP2C19, luciferin-H EGE luminescence; hits give high values; 0 = fully inhibited enzyme, 1 = untreated enzyme. AID 1025. activation factor at 5 µM. P33261. 96,000 tested, under 10 active;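 active = activation factor of at least 2 at 5 µM in the primary screen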;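 also: 0 = wells with 2.5 mM tranylcypromine and 1 = vehicle-only wells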
CYP2C19 inhib – human CYP2C19 inhibition; inhibition, % at 5 µM; CYP2C19 Supersomes, luciferin-H EGE luminescence, 30 min; hit rate 21% among 96,000; AID 778; P33261;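 active = CYP2C19 inhibition above a set limit at 5 µM in the primary screen, cut at about 50% in these data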;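 also: plate controls were negative control wells for no effect and 2.5 mM tranylcypromine positive control for full effect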
Measles CPE – protection of cells from measles virus | Measles virus-infected cells, CPE protection, absorbance | protection (pct of control), % at 4 µM | hit rate 1.5% among 140,000 | AID 841; in the data active = protection mostly above about 24%, no sharp cut-off; inactive = mostly below about 26%
* hit, by the source's call; . = not tested or not shown.

SMILES	CYP2C9 inhib	CYP2C9 activ	CYP2C19 activ	CYP2C19 inhib	Measles CPE
O=C(c1cccc(S(=O)(=O)N2CCOCC2)c1)N1CCCC1	1.2	1	1	4.3	1.2
Cc1ccc(NC(=O)CSc2nnc(CCCCCNC(=O)OC(C)(C)C)o2)c(C)c1	.	.	.	.	12.7
N#Cc1c(N)n(CCNC(=O)c2cccs2)c2nc3ccccc3nc12	16.3	0.8	0.1	87.4*	28.3
CCOC(=O)C1=C(C)OC(N)=C(C#N)C1c1cc(C)sc1C (configuration not stated)	36.0	0.6	0.1	92.4*	5.0
O=C(CN1C(=O)COc2ccccc21)N(Cc1cccnc1)Cc1ccccc1F	53.9*	0.5	0.6	40.4	10.1
O=C(OCc1cc(Cl)ccc1OC(F)F)c1cc(S(=O)(=O)O)ccc1O	72.7*	0.3	1	2.6	3.1
Cc1cc(=O)[nH]c(SCC(=O)/C=C2\N(C)c3ccccc3C2(C)C)n1	.	.	.	.	3.2
CCCN(CCC)S(=O)(=O)c1ccc(C(=O)NCc2ccc3c(c2)OCO3)cc1	-8.1	1.1	1	-0.6	15.5
Oc1ccc(Nc2nc(-c3cccs3)cs2)cc1	.	.	.	.	16.8
CCCCNC(=O)CC(C(=O)N1CCc2ccccc21)n1ccnc1 (configuration not stated)	34.3	0.7	0.3	73.5*	9.3
CCOC(=O)C1=C(CC)Nc2ccccc2N=C1NC(=O)Cn1cnc2ccccc2c1=O	13.8	0.9	1	1.1	1.8
CC(C)CC(=O)Nc1sc2c(c1C#N)CC(C)(C)NC2(C)C	-1.5	1	1	4.5	3.3
C[C@@H](C(=O)Nc1nc(-c2ccccn2)cs1)N1C(=O)C2CCCCC2C1=O (some centres not stated)	41.7	0.6	0.7	32.6	3.1
CC(=O)c1ccc(OCCCC(=O)OCc2nnc(-c3ccc(Cl)cc3)o2)cc1	-100.9	2*	0.6	35.8	15.9
CC(=O)/C(=C\Nc1ccc(OCc2ccccc2)cc1)c1ccccc1	85.0*	0.2	1	-1.2	11.1
COc1ccc(S(=O)(=O)Nc2cc(C)ccn2)cc1OC	-69.8	1.7	0.6	42.8	7.2
O=C(CSc1nnc(COc2ccccc2)o1)Nc1nccs1	.	.	.	.	4.7
CCN(CC)S(=O)(=O)c1ccc(C(=O)OCC(=O)N2CCN(C(=O)c3ccco3)CC2)cc1	96.2*	0	0.8	15.0	11.3
Cc1cccc(N2CCN(c3cc(C)nc4nnnn34)CC2C)c1 (configuration not stated)	6.4	0.9	0.6	37.1	4.8
CCOC(=O)C1=C(C)N=C2SCCC(=O)N2[C@@H]1/C=C/c1ccccc1	49.8	0.5	0.7	33.0	15.5
Cc1ccc(/C=c2\sc3nc(-c4cccnc4)nn3c2=O)cc1	24.0	0.8	0.9	12.9	6.8
CCOc1cc(S(=O)(=O)N2CCCC2)ccc1Cl	-42.7	1.4	0.5	50.7*	16.2
O=C(Nc1cnn(Cc2ccccc2)c1)c1nc2ncccn2n1	13.5	0.9	1	-1.6	18.2
CCOC(=O)[C@@H]1C(c2c(OC)cc(OC)cc2OC)=NO[C@@H]1C(=O)OCC	.	.	.	.	3.5
Cn1c(=O)c(C(=O)CN2CCc3ccccc32)c(N)n(Cc2ccccc2)c1=O	.	.	.	.	7.3
SMILES	CYP2C9 inhib	CYP2C9 activ	CYP2C19 activ	CYP2C19 inhib	Measles CPE
O=C(NC1CCN(Cc2ccccc2)CC1)C1COc2ccccc2O1 (configuration not stated)	-2.7	1	0.7	27.9	17.6
O=C(OCc1nnc(-c2ccc(Cl)cc2)o1)c1ccncc1	67.2*	0.3	0.3	65.3*	16.4
O=C(COC(=O)c1ccc(S(=O)(=O)NCc2ccco2)cc1)Nc1ccccc1OC(F)F	76.5*	0.2	1	4.8	7.2
COc1ccc(OC)c(S(=O)(=O)Nc2ccccc2C(=O)O)c1	3.2	1	1.1	-12.8	30.7
CCOc1ccc(NC2=NCC(=O)N2CCc2ccccc2)cc1	44.2	0.6	0.3	66.6*	7.4
CCCC(=O)C1=C(O)C(C(=O)OC)C(C)(C)CC1=Nc1ccncc1 (configuration not stated)	60.7*	0.4	0.1	89.7*	21.3
Cc1cc(/C=C(\C#N)c2nnc(N3CCOCC3)n2-c2ccccc2)c(C)n1-c1ccccc1	.	.	.	.	13.6
